# Screening data from PubChem.
# Hits are enriched below; roughly 5.9% of the tested compounds scored in any of these assays.
# Gal4-VP16 FLuc: Gal4-VP16 reporter inhibition counter-screen. Drosophila S2 Gal4-VP16 UAS-luciferase, luminescence, 20 h. Potency, µM (highest dose often 53.6 µM), without a hit: top-dose activity, negative = inhibition, usual class: inhibitors. hit rate 3.5% among 310,000. AID 2546;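 also: Gal4-VP16 expression switched on by copper sulfate through the metallothionein promoter; potency is read from the fitted curve at half-maximal effect; nearly all actives have a fitted effect of over 50% in size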
# TrxR1 inh: rat TrxR1 inhibition. O89049. recombinant rTrxR1, NADPH fluorescence consumption, selenite substrate. Potency, µM (doses to about 114 µM), for the others: top-dose activity change, negative = inhibition, hits mostly inhibitors. hit rate 1% among 390,000; also: potency is read from the fitted curve at half-maximal effect; nearly all actives have a fitted effect of over 65% in size
#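 Rat TrxR1 (90 nM in the dispensed reagent) was pre-reduced with 400 uM NADPH for 5 min at room temperature, then incubated with compound for 15 min. After 400 uM selenite was added, NADPH fluorescence (Ex 340/Em 450 nm) was followed for 8 min.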
# Coupling enz: coupling enzyme interference in Giardia aldolase counter-screen; hit rate 0.67% among 290,000; activity change, negative = inhibition, % at 58.2 µM, hits read low; AID 2472; coupling enzyme system counterscreen, AmpLite Red fluorescence; in the data active = activity change below about -30%
#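 Counterscreen of the coupled detection system alone, without aldolase: glyceraldehyde-3-phosphate coupling enzymes plus AmpLite Red readout. Compounds at 57.5 uM final, 10 min RT preincubation, 20 min RT reaction, fluorescence 525/598 nm.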
# TrxR1 substrate: substrates of rat thioredoxin reductase 1; purified TrxR1 substrate turnover, NADPH consumption readout; Potency, µM (titrated, usually from 114 µM), inactives show top-dose activity change, negative = substrate turnover; hit rate 0.01% among 390,000; AID 588456; also: potency is read from the fitted curve at half-maximal effect; nearly all actives have a fitted effect of over 50% in size
#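 Rat TrxR1, dispensed at 90 nM, was prereduced with 400 uM NADPH (final) for 5 min at ~22 deg C, then incubated with compound 15 min before 400 uM selenite. A first-read NADPH fluorescence drop versus no-compound background flagged substrates.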
# GALK inh: galactokinase (human) inhibition. P51570. Purified GALK, Kinase-Glo residual ATP luminescence. Potency, µM (titrated, usually from 57.5 µM), without a hit: top-dose activity change, negative = inhibition, hits mostly inhibitors. hit rate 0.007% among 270,000; also: potency is read from the fitted curve at half-maximal effect
#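 Galactose (100 uM) and ATP (35 uM) were turned over by 5 nM GALK for 1 h at RT. Kinase-Glo Plus then converted the remaining ATP into a luminescent signal.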
# RORg inh: inhibitors of mouse ROR gamma transcriptional activity | P51450 | Drosophila S2 Gal4-RORgamma UAS-luciferase reporter, 20 h | Potency, µM (highest dose often 53.6 µM), without a hit: at the highest dose activity change, negative = inhibition, actives largely listed as inhibitors | hit rate 5.4% among 310,000; also: potency is read from the fitted curve at half-maximal effect; nearly all actives have a fitted effect of over 60% in size
# Target sequence (P51450 whole entry, looked up, the tested form may be a part): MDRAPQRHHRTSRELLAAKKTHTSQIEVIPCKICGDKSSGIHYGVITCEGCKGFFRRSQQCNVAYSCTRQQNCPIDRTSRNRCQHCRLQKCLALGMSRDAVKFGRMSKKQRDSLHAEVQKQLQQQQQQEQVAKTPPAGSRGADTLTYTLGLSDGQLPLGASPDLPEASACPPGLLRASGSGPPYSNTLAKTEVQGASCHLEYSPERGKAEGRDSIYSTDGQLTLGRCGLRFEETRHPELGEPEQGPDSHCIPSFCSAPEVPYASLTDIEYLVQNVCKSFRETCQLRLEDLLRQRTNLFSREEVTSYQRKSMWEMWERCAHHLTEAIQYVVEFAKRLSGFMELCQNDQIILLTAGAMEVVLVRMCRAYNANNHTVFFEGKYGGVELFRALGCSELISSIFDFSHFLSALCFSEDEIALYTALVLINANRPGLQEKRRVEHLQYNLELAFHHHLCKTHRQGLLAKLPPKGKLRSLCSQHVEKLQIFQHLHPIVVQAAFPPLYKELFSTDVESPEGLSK
#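 In this cell-based reporter format, copper sulfate (700 uM final) drives Gal4–ROR gamma fusion expression from a metallothionein promoter in Drosophila Schneider cells; compounds preincubated 1 hr, reporter read after 20 hr at ambient temperature.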
# * = called active by the depositor; ? = inconclusive; . = no result given; ! = a repeat was not active; [ ] = another dose, or the depositor's remark. Unless noted, calls follow the shape of the dose curve; as a rule, active = well fitted curve in the direction sought with a large enough effect; inconclusive = small, poorly fitted or top-dose-only effect, or another doubt; inactive = no such curve, though single readings can be large; an effect the other way counts as inactive or inconclusive. % is scaled to controls: 0 for no effect and ±100 for the full control effect.
SMILES,Gal4-VP16 FLuc,TrxR1 inh,Coupling enz,TrxR1 substrate,GALK inh,RORg inh
O=c1c2cc(Cl)ccc2nc(-c2ccccc2Cl)n1O,20µM*,13.6%[57.1 µM],-3.7,2.5%[57.1 µM],-1.5%,?
O=C(NCc1ccccc1)c1ccc2c(c1)C(=O)N(Cc1cccnc1)C2=O,1.8%,9.2%,.,0.9%,1.4%,-0.1%
COc1ccccc1NC(=O)/C=C\c1ccco1,?,3.55µM*,-0.5,-3.5%,4.0%,23.4%
NCCC[C@@H](CC(=O)N[C@@H]1CCNC[C@H]1C(=O)N[C@H](CC(=O)N[C@@H](CCC(=O)O)CC(=O)O)Cc1c[nH]c2ccccc12)NC(=O)C[C@H](Cc1c[nH]c2ccccc12)NC(=O)[C@@H]1CCCC[C@H]1N,0.9%,.,0.3,.,.,7.4%
O/N=C1\CCC\C1=C/c1ccco1,-3.7%,?,-1.1,4.4%,-3.7%,0.6%
CC1=NN(c2ccccc2)C(=O)C1N=Nc1ccc(N)cc1 (stereo not drawn),8.91µM*,?,-18.3,-16.0%,5.1%,3.4%
Cc1ccsc1/C=N/Nc1ccc(C(=O)O)cc1,0.224µM*,-11.6%,1.4,-16.0%,4.6%,1.12µM*
Cc1ccc2nc(NC(=O)c3ccc(OCC4CCCO4)cc3)sc2c1 (stereo not drawn),?,8.5%[57.1 µM],-1.3,11.2%[57.1 µM],-0.5%,4.47µM*
Cc1cccc(Nc2nc(-c3ccccn3)cs2)n1,2.51µM*,-0.1%,-5.9,2.0%,-2.2%,1.58µM*
Cc1ccc2oc(=O)c(/C=C(\O)c3ccco3)nc2c1,?,11.6%[57.1 µM],-1.8,-4.1%[57.1 µM],1.2%,10µM*
COc1ccc(C(=O)C[n+]2cc(-c3ccc(OC)cc3)n3c2CCCC3)cc1,-4.6%,7.0%[57.1 µM],3.0,3.8%[57.1 µM],11.0%,38.7%
CCCCn1c(N)c(N(CCOC)C(=O)c2cc(-c3ccco3)nc3ccccc23)c(=O)[nH]c1=O,.,50.1µM*,.,5.8%,.,.
COc1ccc(C(=O)N/N=C/c2cc3ccccc3[nH]c2=S)cc1,8.91µM*,-16.5%,0.6,-7.9%,0.4%,8.91µM*
O=C(NC(=S)Nc1ccccc1)c1cccs1,8.91µM*,50.1µM*,-3.9,3.9%,-0.4%,5.01µM*
O=C(COc1ccc([N+](=O)[O-])cc1)Nc1ccc2c(c1)OCO2,-3.6%,24.2%[57.1 µM],0.3,-5.4%[57.1 µM],0.2%,18.3%
CCCc1cc(=O)oc2cc(OC(=O)CN3C(=O)NC4(CCCC4)C3=O)ccc12,.,79.4µM*,.,396.4%,.,.
CC(=O)c1cccc(OCc2cc(C(=O)N(C)C(C)c3ccccn3)no2)c1 (stereo not drawn),14.8%,50.1µM*,-0.4,4.2%,5.9%,?
O=C(CNC(=S)NC(=O)c1cccc([N+](=O)[O-])c1)c1ccccc1,12.6µM*,13.5%[57.1 µM],0.2,6.6%[57.1 µM],0.8%,7.08µM*
Cc1nc(-c2ccccn2)nc(N2CCOCC2)c1Cl,1.8%,10.7%,2.6,0.8%,0.1%,35.2%
CC(=O)Nc1ccc(S(=O)(=O)N2CCC(N3CCCCC3)CC2)cc1,-6.1%,19.0%,0.0,1.4%,-0.3%,-17.1%
Cc1cc(C)c(NC(=S)N(C)C)c(C)c1,5.2%,4.0%,2.1,0.1%,-0.6%,-7.1%
Cc1cc(OCC(=O)Nc2ccncc2)cc(C)c1Br,11.2µM*,-3.0%,1.1,-5.3%,4.4%,0.0%
Cc1ccc(/C=N/NC(=O)c2ccc(-n3cccc3)cc2)o1,?,11.1%,.,2.8%,-7.2%,17.8µM*
O=C1Cc2ccccc2C(=O)N1OCc1ccc(Cl)cc1,0.4%,?,-41.8*,-1.7%[57.1 µM],-2.1%,-15.6%
Cc1ccc(OCC(=O)N/N=C\c2c(C)[nH]n(-c3ccccc3)c2=O)c([N+](=O)[O-])c1,0.562µM*,13.3%[57.1 µM],9.6,-13.9%[57.1 µM],0.7%,0.501µM*
SMILES,Gal4-VP16 FLuc,TrxR1 inh,Coupling enz,TrxR1 substrate,GALK inh,RORg inh
Cc1ccc(-c2nsc3c(N4CCC(C(N)=O)CC4)ncnc23)cc1,0.631µM*,9.3%[57.1 µM],4.5,9.5%[57.1 µM],1.6%,?
Cc1ccc(C)c(CNC(=O)C2CCCCN2S(=O)(=O)c2ccc(F)cc2)c1 (stereo not drawn),.,-4.0%[57.1 µM],.,-5.6%[57.1 µM],.,.
O=C(NC(=S)Nc1ccccc1[N+](=O)[O-])c1cncc(Br)c1,5.62µM*,?,-2.4,-4.4%,-0.1%,7.08µM*
Cc1ccc(NC(=O)C(c2ccccc2)N(C)C)cc1Cl (stereo not drawn),?,-1.5%,-0.3,-4.4%[57.1 µM],0.6%,17.8µM*
S=C(NCc1ccncc1)Nc1ccc(Br)cc1Cl,-18.3%,-10.4%,.,5.5%,5.0%,-3.4%
Cc1cccc(-c2nc(CS(=O)CC(=O)N3CCc4ccccc4C3)c(C)o2)c1 (stereo not drawn),4.5%,12.6µM*,-11.8,10.1%[57.1 µM],1.9%,8.3%
Cc1nc([N+](=O)[O-])c(Br)n1CC(=O)c1ccc(Cl)cc1,?,2.51µM*,-1.1,11.3%[57.1 µM],-0.3%,10µM*
C/C(=N\NC(=O)Cn1c(C)nc2ccccc21)c1cccs1,-29.1%,-10.5%,4.7,-9.5%,0.5%,?
O=S(=O)(NCCn1cccc1)c1ccc2ccccc2c1,9.4%,4.3%[57.1 µM],-1.0,1.3%[57.1 µM],-0.9%,2.9%
CC(C)Cc1nc(N2CCN(C(=O)C(C)C)CC2)c(C#N)c2c1CCC2,-4.8%,-16.1%[57.1 µM],3.9,55.6%,-0.3%,1.41µM*
Cc1oc2ccc(OCc3c(F)cccc3Cl)cc2c1C(=O)O,-4.4%,7.1%,-12.7,-6.0%,-2.5%,-0.3%
Cn1nc(-c2ccc(OCC(=O)Nc3cccnc3)cc2)c2ccccc2c1=O,15.8µM*,-6.7%,1.4,-0.5%,1.1%,1.78µM*
Cc1ccc(-n2ncc3c(NNC(=O)Cc4ccccc4)ncnc32)cc1,?,1.0%,-0.6,-4.0%,2.5%,12.6µM*
COC(=O)N/N=C/c1cc(N=Nc2ccccc2Cl)ccc1O,15.8µM*,2.2%,0.4,-5.3%,-6.1%,3.98µM*
COc1ccccc1C(=O)Nc1c[nH]c(=O)[nH]c1=O,-1.7%,13.5%,1.2,-3.3%,0.0%,8.7%
CC(C)(CNC(=O)c1ccc(Br)o1)CNC(=O)c1ccc(Br)o1,.,-11.9%,0.3,2.2%,4.8%,.
O=C(OCn1ncc(Cl)c(Cl)c1=O)c1ccc(C(F)(F)F)cc1,7.08µM*,17.8µM*,-1.5,-7.2%,-1.3%,?
CC(C)(CNC(=O)c1cccc(S(=O)(=O)NCc2ccccc2)c1)N1CCOCC1,.,-16.0%,.,-15.9%,.,.
O=C(COC(=O)c1ccc([N+](=O)[O-])o1)Nc1ccc2c(c1)OCO2,.,17.8µM*,.,5.3%[57.1 µM],.,.
COc1cc(C(=O)O/N=C2\C=CC(=O)C=C2C)cc(OC)c1OC,3.98µM*,?,-19.6,1.3%,-0.1%,7.08µM*
S=c1nc(C2CC2)n(-c2ccccc2)[nH]1,?,?,0.4,4.6%,-2.6%,7.94µM*
